Laboratory results from PubChem BioAssay (Tox21).
Values without a mark were called inactive. Inconclusive results are not listed. A call without a number means that no potency is given here. Calls of active or inactive are those of the source. Unless noted, calls follow the shape of the dose curve; as a rule, active = well fitted curve in the direction sought with a large enough effect in the repeat runs; inconclusive = weak or mixed curves; inactive = no such curve, though single readings can be large; an effect the other way counts as inactive or inconclusive.

Tests used:
[1] = qHTS assay for small molecules that induce genotoxicity in human embryonic kidney cells expressing luciferase-tagged ATAD5 (AID 651632); also: nearly all actives have a fitted effect of over 15% in size
How it was run: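 Test compounds were delivered by pin tool onto HEK293T reporter cells (2,000/well) expressing ATAD5 fused to luciferase. After 16 hr at 37C, 5% CO2, Amplite was added for 30 min at room temperature and luminescence was measured.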

[2] = qHTS assay for small molecule agonists of the p53 signaling pathway - cell viability (AID 651633; calls by dose curve; also: nearly all actives have a fitted effect of over 30% in size; also: potency is read from the fitted curve at half-maximal effect)
How it was run: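 Viability counter-read: CellTiter-Glo luminescence (30 min, room temperature) in the same p53RE-bla plates. These plates had been exposed to compounds for 16 h at 37 C.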

[3] = qHTS assay for small molecules that induce genotoxicity in human embryonic kidney cells expressing luciferase-tagged ATAD5 - cell viability (AID 651634; calls by dose curve; also: nearly all actives have a fitted effect of over 25% in size)
How it was run: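 Quantitative high-throughput format. HEK293T cells expressing ATAD5 fused to luciferase were plated at 2,000 cells/well and treated 15.5 hr with compound versus DMSO. Viability was determined by fluorescent live-cell protease substrate, 30 min at 37C.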

[4] = qHTS assay for small molecule disruptors of the mitochondrial membrane potential - cell viability (AID 720634; calls by dose curve; also: nearly all actives have a fitted effect of over 20% in size; also: potency is read from the fitted curve at half-maximal effect)
How it was run: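 Same-well counter-screen: following the MMP dye addition, CellTiter-Glo was added to 1 hr compound-treated HepG2 cells and luminescence read after 30 min at room temperature.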

[5] = qHTS assay to test for compound auto fluorescence at 590 nm (red) in HepG2 cells (AID 720674)
How it was run: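 Red autofluorescence (Ex/Em 540/590 nm, Rose Bengal sodium equivalents) was measured in HepG2 cells, 2,000 per well in MEM plus 10% FBS, plated overnight at 37 C. Readings were taken 1 hr after adding 23 nL compound or DMSO, at 37 C and 5% CO2.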

[6] = qHTS assay to test for compound auto fluorescence at 535 nm (green) in HepG2 cells (AID 720675)
[7] = qHTS assay to test for compound auto fluorescence at 460 nm (blue) in HEK293 cells (AID 720678)
How it was run: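 HEK293, 2,000 cells/well, 10% dialyzed FBS; attach 4-5 hr 37C; pin compound or DMSO; o/n 37C/5% CO2; fluorescence 405/460 nm; triamterene-equivalent units.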

[8] = qHTS assay to test for compound auto fluorescence at 590 nm (red) in HEK293 cells (AID 720679)
How it was run: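 Intensity at 540nm excitation and 590nm emission is reported as Rose Bengal sodium-equivalent autofluorescence. Measurements followed overnight exposure (37C, 5% CO2) of HEK293 cells, 2,000 per well, to 23 nL compound.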

[9] = qHTS assay to test for compound auto fluorescence at 535 nm (green) in HEK293 cells (AID 720680)
[10] = qHTS assay to test for compound auto fluorescence at 460 nm (blue) in HEK293 cell free culture (AID 720681)
How it was run: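 Blue fluorescence (Ex 405/Em 460 nm, triamterene-equivalent) was read immediately after pin transfer of compound or DMSO into medium (DMEM, 10% FBS) without cells.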

[11] = qHTS assay to test for compound auto fluorescence at 535 nm (green) in HEK293 cell free culture (AID 720682)
How it was run: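 No cells present: wells hold DMEM supplemented with 10% FBS, into which compound or vehicle is pinned. Green emission is then recorded (485 nm excitation, 535 nm emission) and scaled to fluorescein.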

[12] = qHTS assay to test for compound auto fluorescence at 590 nm (red) in HepG2 cell free culture (AID 720684)
How it was run: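 Cell-free; medium MEM + 10% FBS; compound or DMSO added by pintool; read Ex 540/Em 590 nm; Rose Bengal sodium as red reference fluorophore.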

[13] = qHTS assay to test for compound auto fluorescence at 460 nm (blue) in HepG2 cell free culture (AID 720685)
How it was run: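 Cell-free plates of MEM plus 10% FBS received 23 nL compound or DMSO vehicle; blue-channel (405/460 nm) intensity scored against triamterene as reference fluorophore.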

[14] = qHTS assay to test for compound auto fluorescence at 460 nm (blue) in HepG2 cells (AID 720687)
How it was run: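 Blue-channel autofluorescence (Ex/Em 405/460 nm, triamterene-equivalent) was measured after 1 hr compound exposure at 37 C, 5% CO2. Cells were HepG2, plated overnight at 37 C in MEM plus 10% FBS.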

[15] = target: Glucocorticoid receptor (Homo sapiens) (UniProt P04150); assay: qHTS assay to identify small molecule agonists of the glucocorticoid receptor (GR) signaling pathway (AID 720691; active = well fitted activation curve with a large enough effect in the signal ratio in the repeat runs, not every such curve was filed as active; the % refers to the signal ratio); conditions: GR-bla HeLa, beta-lactamase reporter ratio, 18 h; activation: at 62.4 µM (top of the series) unless noted
Glucocorticoid receptor (Homo sapiens), sequence (P04150 whole entry, looked up): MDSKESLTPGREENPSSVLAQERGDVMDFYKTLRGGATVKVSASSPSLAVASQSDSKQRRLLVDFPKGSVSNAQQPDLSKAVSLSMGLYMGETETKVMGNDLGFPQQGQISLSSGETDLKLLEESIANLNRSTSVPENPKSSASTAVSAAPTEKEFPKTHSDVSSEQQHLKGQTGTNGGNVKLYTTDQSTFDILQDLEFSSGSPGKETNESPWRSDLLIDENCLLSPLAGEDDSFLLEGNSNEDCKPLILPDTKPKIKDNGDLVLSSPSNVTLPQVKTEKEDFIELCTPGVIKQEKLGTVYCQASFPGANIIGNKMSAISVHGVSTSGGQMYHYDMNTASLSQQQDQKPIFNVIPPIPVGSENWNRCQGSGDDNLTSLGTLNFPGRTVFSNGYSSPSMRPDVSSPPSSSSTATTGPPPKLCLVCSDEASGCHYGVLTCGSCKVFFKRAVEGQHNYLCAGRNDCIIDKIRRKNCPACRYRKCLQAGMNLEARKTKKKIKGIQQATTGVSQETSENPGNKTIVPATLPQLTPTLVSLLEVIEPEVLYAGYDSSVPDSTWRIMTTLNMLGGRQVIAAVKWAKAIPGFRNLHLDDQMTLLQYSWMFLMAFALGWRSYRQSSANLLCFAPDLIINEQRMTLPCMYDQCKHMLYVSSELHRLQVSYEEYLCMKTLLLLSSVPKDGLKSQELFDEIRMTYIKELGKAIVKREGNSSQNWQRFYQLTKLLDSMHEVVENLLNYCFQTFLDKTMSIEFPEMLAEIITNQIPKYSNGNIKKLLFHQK
How it was run: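 A HeLa cervical cancer line expressing GR and a glucocorticoid response element-driven beta-lactamase gene is treated with compounds for 18 h; LiveBLAzer B/G FRET substrate is then applied and fluorescence read.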

[16] = qHTS assay for small molecule disruptors of the mitochondrial membrane potential (AID 720635); also: potency is read from the fitted curve at half-maximal effect
How it was run: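 Mitochondrial membrane potential tracked with Mito-MPS dye, red aggregates (ex 540/em 590 nm) against green monomers (ex 490/em 535 nm). Compound treatment 1 hr at 37C, dye 30 min in HepG2.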

[17] = qHTS assay to test for compound auto fluorescence at 590 nm (red) in HEK293 cell free culture (AID 720683)
How it was run: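 Red-channel autofluorescence of compounds in culture medium (DMEM, 10% FBS), no cells, measured at 540/590 nm. Rose Bengal sodium is the reference fluorophore for equivalence.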

Compound	Potency [1]	Potency [2]	Potency [3]	Potency [4]	Potency [5]	Potency [6]	outcome [7]	Potency [8]	outcome [9]	outcome [10]	outcome [11]	Potency [12]	outcome [13]	outcome [14]	Potency [15]	Potency [16]	Potency [17]
CC(C)(COC(=O)c1ccccc1)COC(=O)c1ccccc1	inactive	inactive	inactive	inactive	inactive	inactive	inactive	inactive	inactive	inactive	inactive	inactive	inactive	inactive	inactive		
C=C1C(=C/C=C2\CCC[C@]3(C)[C@@H]([C@H](C)/C=C/[C@@H](O)C4CC4)CC[C@@H]23)C[C@@H](O)C[C@@H]1O	inactive	26.6 µM (active)		inactive	inactive	inactive	inactive	inactive	inactive	inactive	inactive	inactive	inactive	inactive	inactive	22.1 µM (active)	inactive
CCOC(=O)COC(=O)c1cc(Oc2ccc(C(F)(F)F)cc2Cl)ccc1[N+](=O)[O-]	inactive	inactive	inactive			inactive	inactive	inactive	inactive	inactive	inactive	inactive	inactive	inactive		61.1 µM (active)	inactive
O=C(Nc1ccccc1)c1ccccc1O	inactive		inactive	27.3 µM (active)	inactive	inactive	inactive	inactive	inactive	inactive	inactive	inactive	inactive	inactive		2.43 µM (active)	inactive
